Assay [1] is described as follows: qHTS assay to test for compound auto fluorescence at 535 nm (green) in HEK293 cells (AID 720680).
A short description of assay [2]: qHTS assay to test for compound auto fluorescence at 460 nm (blue) in HEK293 cell free culture (AID 720681). The essentials: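 Test compounds were pinned into cell-free culture medium (DMEM with 10% FBS) and fluorescence was read directly at Ex/Em 405/460 nm. Signals were expressed as fluorescence equivalents of triamterene, with DMSO vehicle as control.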
For orientation: In qHTS, concentration-response curves come from the screen itself.

Assay [3] in a line: qHTS assay to test for compound auto fluorescence at 535 nm (green) in HEK293 cell free culture (AID 720682). Summed up: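 Green-label autofluorescence (485 nm excitation, 535 nm emission) measured on compound added to cell-free culture medium (DMEM, 10% FBS). Output is expressed relative to fluorescein.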
Assay [4] can be described thus: qHTS assay to test for compound auto fluorescence at 590 nm (red) in HEK293 cell free culture (AID 720683). The essentials:
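Tox21 10K library compounds were pinned into cell-free DMEM with 10% FBS and fluorescence was read at excitation 540 nm. Activity is expressed as Rose Bengal sodium equivalency.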

The nature of assay [5]: qHTS assay to test for compound auto fluorescence at 590 nm (red) in HepG2 cell free culture (AID 720684). Summed up: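 Red fluorescence (540 nm excitation, 590 nm emission) was measured after compound transfer into cell-free MEM supplemented with 10% FBS. Values are equivalencies against Rose Bengal sodium.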
A short description of assay [6]: qHTS assay to test for compound auto fluorescence at 460 nm (blue) in HepG2 cell free culture (AID 720685). The essentials: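 Compound (23 nL) or DMSO pinned into cell-free MEM with 10% FBS; blue fluorescence read at 405/460 nm excitation/emission, expressed as auto-fluorescence equivalency to triamterene.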
The nature of assay [7]: qHTS assay to test for compound auto fluorescence at 535 nm (green) in HepG2 cell free culture (AID 720686).
Assay [8] can be described thus: qHTS assay to test for compound auto fluorescence at 460 nm (blue) in HepG2 cells (AID 720687). Summed up: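 Cells (2,000/well in MEM with 10% FBS) attached overnight at 37 C, then were exposed to compound or DMSO for 1 hr at 37 C, 5% CO2. Fluorescence read at Ex/Em 405/460 nm, expressed as triamterene-equivalent signal.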
Assay [9] addresses Glucocorticoid receptor (Homo sapiens) (UniProt P04150). Put plainly: qHTS assay to identify small molecule agonists of the glucocorticoid receptor (GR) signaling pathway (AID 720691; active = well fitted activation curve with a large enough effect in the signal ratio in the repeat runs, not every such curve was filed as active; the % refers to the signal ratio). The essentials: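 GR-bla HeLa cells (beta-lactamase reporter under glucocorticoid response element) were plated 4 h at 37 C/5% CO2, given compounds in DMSO, and incubated 18 h at 37 C. LiveBLAzer B/G FRET substrate was added for 2 h at room temperature, then fluorescence intensity read.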

For assay [10] the target is unchanged. Put plainly: qHTS assay to identify small molecule antagonists of the glucocorticoid receptor (GR) signaling pathway (AID 720692; active = well fitted inhibition curve with a large enough effect in the signal ratio in the repeat runs, not every such curve was filed as active; the % refers to the signal ratio). Summed up:
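GR-bla HeLa cells (beta-lactamase reporter under glucocorticoid response element) were pre-plated 4 h at 37 C, treated with compounds plus 5 nM dexamethasone (final) for 18 h, then read by LiveBLAzer B/G FRET fluorescence after 2 h.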

The nature of assay [11]: qHTS assay to identify small molecule antagonists of the glucocorticoid receptor (GR) signaling pathway - cell viability counter screen (AID 720693). Also: nearly all actives have a fitted effect of over 55% in size.
Assay [12] can be described thus: qHTS assay for identifying genotoxic compounds that show differential cytotoxicity against isogenic chicken DT40 cell lines with known DNA damage response pathways - wild type cell line (AID 743012). Also: nearly all actives have a fitted effect of over 60% in size. Also: potency is read from the fitted curve at half-maximal effect. Summed up:
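Parental DNA repair-proficient DT40 cells, 300 per well, were pre-incubated ~0.5 h at 37 C/5% CO2, pin-dosed with compounds in DMSO, then incubated 40 h. Viability was read as CellTiter-Glo luminescence after 30 min at room temperature.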

The nature of assay [13]: qHTS assay for identifying genotoxic compounds that show differential cytotoxicity against isogenic chicken DT40 cell lines with known DNA damage response pathways - Rev3 mutant cell line (AID 743014). Also: nearly all actives have a fitted effect of over 55% in size. Also: potency is read from the fitted curve at half-maximal effect.
Assay [14] in a line: qHTS assay for identifying genotoxic compounds that show differential cytotoxicity against isogenic chicken DT40 cell lines with known DNA damage response pathways - Rad54/Ku70 mutant cell line (AID 743015). Also: nearly all actives have a fitted effect of over 60% in size. Also: potency is read from the fitted curve at half-maximal effect.
Assay [15] is described as follows: qHTS assay to identify small molecule antagonists of the androgen receptor (AR) signaling pathway - cell viability counter screen (AID 743033; also: nearly all actives have a fitted effect of over 45% in size).
A short description of assay [16]: qHTS assay to identify small molecule antagonists of the androgen receptor (AR) signaling pathway using the MDA cell line - cell viability counter screen (AID 743041; also: nearly all actives have a fitted effect of over 45% in size). Summed up: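 MDA-kb2 AR-luc human breast carcinoma cells (MMTV-luciferase, AR/GR responsive) were treated with compounds plus R1881 agonist for 16 h at 37 °C. Viability was read as CellTiter-Fluor fluorescence in the same wells as the reporter assay.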

The target of assay [17] is Androgen receptor (Homo sapiens) (UniProt P10275). Put plainly: qHTS assay to identify small molecule antagonists of the androgen receptor (AR) signaling pathway (AID 743035; active = well fitted inhibition curve with a large enough effect in the signal ratio in the repeat runs, not every such curve was filed as active; the % refers to the signal ratio). The essentials:
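HEK293 cells stably carrying a UAS-driven beta-lactamase reporter (AR-UAS-bla GripTite) were plated for 4 h at 37C, then given compound and the agonist R1881 and incubated 16 h. Reporter activity was read by LiveBLAzer B/G FRET fluorescence after 2 h at room temperature.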

The target is the same in assay [18]. Put plainly: qHTS assay to identify small molecule antagonists of the androgen receptor (AR) signaling pathway using the MDA cell line (AID 743042; also: nearly all actives have a fitted effect of over 55% in size). The essentials:
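MDA-kb2 cells (human breast carcinoma, stably carrying an MMTV-luciferase reporter responsive to AR and GR) were plated at 3,000 cells/well and preincubated 5 hr at 37C, then given compound plus R1881 agonist for 16 h. ONE-Glo luminescence was read.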

SMILES strings stand for the structures. Where “and” joins values, the source holds several entries; their conditions need not be identical. Equal values may be shown once. Inconclusive results are not listed. Some structures have more than one record in an assay (separate samples or runs), and their calls can disagree. Calls of active or inactive are those of the source. Unless noted, calls follow the shape of the dose curve; as a rule, active = well fitted curve in the direction sought with a large enough effect in the repeat runs; inconclusive = weak or mixed curves; inactive = no such curve, though single readings can be large; an effect the other way counts as inactive or inconclusive.

Androgen receptor (Homo sapiens), sequence (P10275 whole entry, looked up): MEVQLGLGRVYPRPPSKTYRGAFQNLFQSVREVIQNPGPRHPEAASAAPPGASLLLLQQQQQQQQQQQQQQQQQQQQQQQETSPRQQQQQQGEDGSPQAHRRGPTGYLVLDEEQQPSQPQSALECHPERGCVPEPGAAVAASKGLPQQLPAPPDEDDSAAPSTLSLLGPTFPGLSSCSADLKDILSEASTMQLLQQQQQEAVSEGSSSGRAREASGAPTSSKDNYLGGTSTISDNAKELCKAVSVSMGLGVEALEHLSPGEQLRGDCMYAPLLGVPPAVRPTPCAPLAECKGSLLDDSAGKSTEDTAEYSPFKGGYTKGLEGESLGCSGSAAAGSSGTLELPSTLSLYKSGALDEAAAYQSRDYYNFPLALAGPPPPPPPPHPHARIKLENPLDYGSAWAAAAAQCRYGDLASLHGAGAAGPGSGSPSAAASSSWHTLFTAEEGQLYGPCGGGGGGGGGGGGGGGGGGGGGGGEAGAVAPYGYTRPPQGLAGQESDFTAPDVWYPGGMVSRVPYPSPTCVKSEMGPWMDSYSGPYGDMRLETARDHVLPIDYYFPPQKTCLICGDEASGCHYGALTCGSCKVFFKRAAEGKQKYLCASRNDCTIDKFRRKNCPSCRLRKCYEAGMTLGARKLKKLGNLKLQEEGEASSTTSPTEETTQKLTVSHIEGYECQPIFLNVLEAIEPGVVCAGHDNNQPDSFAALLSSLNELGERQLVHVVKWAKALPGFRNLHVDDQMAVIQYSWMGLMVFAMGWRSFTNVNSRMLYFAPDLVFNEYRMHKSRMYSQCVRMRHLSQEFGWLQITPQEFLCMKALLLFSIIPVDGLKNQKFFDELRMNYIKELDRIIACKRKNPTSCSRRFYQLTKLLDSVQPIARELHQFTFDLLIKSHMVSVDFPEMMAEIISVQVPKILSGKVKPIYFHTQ
Glucocorticoid receptor (Homo sapiens), sequence (P04150 whole entry, looked up): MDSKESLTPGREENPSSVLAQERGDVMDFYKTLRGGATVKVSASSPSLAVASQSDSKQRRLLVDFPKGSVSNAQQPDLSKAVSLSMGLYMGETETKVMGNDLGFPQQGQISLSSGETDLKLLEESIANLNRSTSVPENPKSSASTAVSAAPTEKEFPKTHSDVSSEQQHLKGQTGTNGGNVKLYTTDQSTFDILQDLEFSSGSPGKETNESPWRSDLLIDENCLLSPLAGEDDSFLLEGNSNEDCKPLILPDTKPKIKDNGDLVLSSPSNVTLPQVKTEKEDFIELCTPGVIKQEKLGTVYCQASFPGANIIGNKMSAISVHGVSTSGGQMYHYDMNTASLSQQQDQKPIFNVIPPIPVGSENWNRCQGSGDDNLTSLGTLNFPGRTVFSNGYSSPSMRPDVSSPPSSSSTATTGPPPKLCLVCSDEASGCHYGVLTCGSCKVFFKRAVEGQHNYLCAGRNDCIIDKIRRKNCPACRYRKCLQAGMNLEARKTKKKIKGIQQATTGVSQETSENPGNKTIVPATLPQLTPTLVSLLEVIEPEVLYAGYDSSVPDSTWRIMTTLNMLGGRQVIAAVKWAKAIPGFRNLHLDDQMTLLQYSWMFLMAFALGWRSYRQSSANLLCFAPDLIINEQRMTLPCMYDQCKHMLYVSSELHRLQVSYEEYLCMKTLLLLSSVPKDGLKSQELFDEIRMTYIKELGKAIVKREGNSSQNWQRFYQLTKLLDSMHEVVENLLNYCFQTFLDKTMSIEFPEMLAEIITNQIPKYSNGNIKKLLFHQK

Turning to `[Na+]`, the Potency result in assay [1], in [2], in assay [3], in assay [4], in [5] and in assay [6] was “inactive” in each case. The Potency entry in assay [7], in assay [8], in [9], in assay [10], in assay [11] and in [12] was “inactive” each time. The Potency entry in assay [13], in assay [14], in assay [15] and in [16] was “inactive” in each case.
Take `Cc1ccc2c(c1)C(=O)OC2=O`: the Potency entry in [1], in assay [2], in assay [3], in [4], in [5] and in assay [6] was “inactive” throughout. The Potency result in [7], in assay [8], in assay [9], in assay [10], in assay [11] and in assay [12] was “inactive” each time. Moreover, the Potency entry in assay [13], in assay [15] and in assay [16] was “inactive” in each case.
For `O=S1(=O)CCCO1`, the Potency entry in assay [1], in [2], in assay [3], in assay [4], in assay [5] and in [6] was “inactive” throughout. Moreover, the Potency result in assay [7], in assay [8], in assay [9], in assay [10], in assay [11] and in [12] was “inactive” throughout. Besides, the Potency result in assay [13], in [15] and in assay [16] was “inactive” each time.
On to `C/C=C/C(=O)N(CC)c1ccccc1C`, for which the Potency result in assay [1], in assay [2], in [3], in assay [4], in assay [5] and in [6] was “inactive” in each case. Moreover, the Potency result in assay [7], in [8], in assay [9], in [10], in [11] and in assay [15] was “inactive” in each case. Also, the Potency entry in [16] is “inactive”. Further, the Potency in assay [12] was 54.5 µM (active); in assay [13], 54.5 µM (active); in assay [14], “inactive and 48.6 µM (active)”.
As to `OC[C@H]1O[C@@H]2O[C@H]3[C@H](O)[C@@H](O)[C@@H](O[C@H]4[C@H](O)[C@@H](O)[C@@H](O[C@H]5[C@H](O)[C@@H](O)[C@@H](O[C@H]6[C@H](O)[C@@H](O)[C@@H](O[C@H]7[C@H](O)[C@@H](O)[C@@H](O[C@H]1[C@H](O)[C@H]2O)O[C@@H]7CO)O[C@@H]6CO)O[C@@H]5CO)O[C@@H]4CO)O[C@@H]3CO`, the Potency entry in assay [1], in [2], in [3], in [4], in assay [5] and in [6] was “inactive” each time. Further, the Potency result in assay [7], in [8], in [9], in assay [10], in [11] and in [12] was “inactive” each time. In addition, the Potency entry in assay [13], in assay [15] and in [16] was “inactive” throughout.
In the case of `CCC/C=C/C=O`, the Potency entry in assay [1], in [2], in assay [3], in assay [4], in assay [5] and in assay [6] was “inactive” throughout. Moreover, the Potency result in assay [7], in assay [8], in assay [9], in [10], in [11] and in [12] was “inactive” each time. The Potency entry in assay [13], in [14], in [15], in [17], in assay [16] and in assay [18] was “inactive” in each case.
With `IC(I)I`, the Potency entry in assay [1], in assay [2], in assay [3], in assay [4], in assay [5] and in [6] was “inactive” throughout. Besides, the Potency result in [7], in [8], in [9], in [10], in assay [11] and in assay [12] was “inactive” each time. In addition, the Potency entry in assay [13], in [14], in assay [15] and in [16] was “inactive” throughout.
As to `OCCNCCO`, the Potency result in [1], in [2], in assay [3], in assay [4], in [5] and in [6] was “inactive” in each case. In addition, the Potency result in assay [7], in [8], in assay [9], in assay [10], in assay [11] and in assay [12] was “inactive” throughout. Also, the Potency entry in [13], in assay [14], in assay [15] and in [16] was “inactive” in each case.

The record behind these values is PubChem BioAssay (Tox21).
